Assay outcomes deposited in PubChem by SRMLSC.
Rows were chosen to be rich in hits. Some 6.8% of all compounds tested hit in one or more screens of this group.
NADH enzymes: inhibitors of PK/LDH coupling enzymes, profiling panel, artefact control, biochemical, MLSMR library; actives 0.02% (n = 65,000); IC50, µM (highest dose often 10 µM), for inactives: top-dose inhibition; coupled PK/LDH NADH assays, four targets;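 active means single-dose screening hits from any of four coupled enzyme assays that gave an IC50 when retested across doses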;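 further: the DPM-DC format reads NADH fluorescence rather than 340 nm absorbance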
A340 absorber: compound light absorbance at 340 nm, profiling panel, artefact control, biochemical, MLSMR library, data from PS, PMK, MK assays. 65,000 tested, under 10 active. AID 708, 2007. fold change at 10 µM. compound absorbance at 340 nm, fold over control;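 active means at 10 µM dose, initial 340 nm absorbance at least 2 fold that of control wells; inactive means change under 2 fold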;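 further: initial absorbance extrapolated from kinetic A340 decline of NADH oxidation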
Spn MK inh: S. pneumoniae MK inhibitors, primary screen, biochemical, PK/LDH-coupled NADH absorbance; AID 555, 2006; mevalonate kinase [Streptococcus pneumoniae D39]; purified MK, PK/LDH-coupled NADH absorbance 340 nm; inhibition, % at 10 µM; actives 0.48% (n = 65,000);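 active means ranked among the strongest by inhibition in the single 10 µM screen, a fixed top-ranked set picked for dose follow-up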
Fluor 339 460: intrinsic fluorescence of library compounds, ex339/em460 – biochemical, MLSMR library, data from DPM-DC assay, artefact control, profiling panel; compound autofluorescence, ex339/em460 nm, NADH buffer; hits give high values; 1 = no-compound wells, NADH background; fluorescence fold increase at 10 µM; AID 709, 2007; actives 5.5% (n = 65,000);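 active means at 10 µM, mean starting fluorescence two-fold or more over control wells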;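 further: signal is the first read of a kinetic run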
Spn DPM-DC inh: S. pneumoniae DPM-DC inhibitors, primary screen, biochemical, PK/LDH-coupled NADH fluorescence; diphosphomevalonate decarboxylase (Streptococcus pneumoniae D39); purified DPM-DC; calls only at 10 µM; actives 0.49% (n = 65,000); AID 556, 2006;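 active means the 320 compounds with the highest percent inhibition in the single-dose primary screen, excluding strongly autofluorescent ones, cut at about 32% in these data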;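 further: kinetic rate of NADH fluorescence loss reporting ADP formed by the decarboxylase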
Spn PMK inh: S. pneumoniae PMK inhibitors, primary screen, biochemical, mevalonate pathway, pilot trial included; phosphomevalonate kinase (Streptococcus pneumoniae D39); purified PMK, PK/LDH-coupled NADH absorbance 340 nm; inhibition, % at 10 µM; actives 0.49% (n = 65,000); AID 539, 2006;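 active means top-ranked compounds by inhibition in the single 10 µM screen, taking a fixed number of the strongest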;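 further: 0% = full reaction with DMSO carrier and 100% = background rate without enzyme reaction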
* = called active by the depositor; i = inactive; . = no result shown; + = active, no number.

SMILES | NADH enzymes | A340 absorber | Spn MK inh | Fluor 339 460 | Spn DPM-DC inh | Spn PMK inh
N#Cc1nc(-c2cccs2)oc1NCCCN1CCOCC1 | 5% | 1.1 | 9 | 2.3* | . | 0
Cc1cc(C)n2cc(CSc3nnnn3C)nc2n1 | 4% | 1 | 10 | 2.6* | . | 11
N#CC(C(=O)NC1CC1)c1nc2ccccc2nc1N1CCCC1 (configuration not stated) | 9% | 1 | 0 | 1.8 | i | 16
O=S(=O)(Cc1ccccc1)N1CCc2ccccc21 | 2% | 1 | 5 | 1.1 | i | 0
CCc1cc(=O)oc2cc(OC(C)=O)cc(OC(C)=O)c12 | 2% | 1 | 7 | 2.4* | . | 0
Cc1c(/C=N/n2cnnc2)c2ccccc2n1CCOc1ccc(Cl)cc1 | 4% | 1.1 | 10 | 1 | i | 0
CCOC(=O)C1CCN(Cc2ccc(N(C)C)cc2)CC1 | 14% | 1.1 | 43* | 1.1 | i | 0
CCOC(=O)c1cc(-c2ccco2)nc2c1c(C)nn2CCC#N | 2% | 1 | 2 | 2.4* | . | 12
Cn1c(NC(=O)c2ccco2)c(-c2ccccc2)c(=O)c2ccccc21 | 9% | 1.1 | 10 | 0.94 | i | 8
COc1cccc2cc(C(=O)N3CCN(c4ccccc4F)CC3)c(=O)oc12 | 10% | 1 | 0 | 1.2 | i | 29*
Cc1ccc2nc3c(cc(C#N)c(=O)n3-c3nccs3)c(=O)n2c1 | 9% | 1.1 | 8 | 3.8* | . | 9
N=c1c(C(=O)NCc2ccc(F)cc2)cc2c(=O)n3ccccc3nc2n1CCCN1CCOCC1 | 2% | 0.98 | 1 | 3* | . | 14
Cc1ccc(Nc2nc(N)nc(CN3CCN(C(=O)c4ccco4)CC3)n2)cc1Cl | 6% | 1 | 7 | 1.1 | i | 11
COc1ccc(N2CC(O)=C(c3nc4ccccc4s3)C2=N)c(OC)c1 | 10% | 1.1 | 0 | 1.6 | i | 13
O=C(NCCN1CCOCC1)c1ccc2c(c1)N(Cc1ccccc1)CCS2 | 9% | 1 | 9 | 2* | . | 8
O=C(CSc1nc2ccccc2s1)Nn1cnnc1 | 4% | 1 | 1 | 1.1 | i | 12
Cn1c(=O)cc(SCC(=O)N2CCCC2)c2ccccc21 | 4% | 1 | 6 | 1.4 | i | 7
COc1ccc(CCn2c(N)c(S(=O)(=O)c3cccs3)c3nc4ccccc4nc32)cc1OC | 21% | 1.1 | 3 | 1.5 | + | 11
CCC1SC2=NC(C)=C(C(=O)OC)C(c3cccs3)N2C1=O (configuration not stated) | 10% | 1.1 | 16 | 1.1 | i | 14
O=C(CN1C(=O)c2cccc3cccc1c23)Nc1cccnc1 | 13% | 1 | 12 | 2.1* | i | 6
c1ccc2c(N3CCCCC3)nc(N3CCCCC3)nc2c1 | 7% | 1 | 0 | 1.5 | i | 12
CCCCC(=O)Nc1ccccc1C#N | 9% | 1 | 13 | 1.1 | i | 10
COc1cccc2cc(-c3nc(-c4cccs4)cs3)c(=O)oc12 | 11% | 1 | 13 | 4.6* | . | 8
C=CCOC(=O)c1sc(N2C(=O)c3oc4ccccc4c(=O)c3C2c2ccco2)nc1C (configuration not stated) | 6% | 1.1 | 16 | 1.3 | i | 0
O=C1NC2=C(C(=O)c3ccccc32)C(c2ccccc2)N1 (configuration not stated) | 5% | 0.98 | 7 | 1.1 | i | 9
SMILES | NADH enzymes | A340 absorber | Spn MK inh | Fluor 339 460 | Spn DPM-DC inh | Spn PMK inh
Cc1ccc(C2C=C(c3ccc4c(c3)OCO4)Nc3ncnn32)cc1 (configuration not stated) | 8% | 1.1 | 0 | 3* | i | 5
Cc1nc(NCCCO)c(C#N)c2c1COC(C)(C)C2 | 8% | 1.1 | 10 | 2.3* | . | 5
O=C1C2ON(c3ccc(Cl)cc3)C(c3ccco3)C2C(=O)N1c1ccccc1 (configuration not stated) | 2% | 1 | 0 | 1 | i | 0
N#Cc1cc2ccccc2nc1SCc1cccnc1 | 12% | 0.99 | 7 | 1.1 | i | 29*
COC(=O)C1=C(CN2CCCc3ccccc32)NC(=O)NC1c1ccc(F)cc1 (configuration not stated) | 5% | 1 | 5 | 1.2 | i | 10
Cc1csc2ncc(C(=O)NC(C)c3ccccc3)c(=O)n12 (configuration not stated) | 6% | 1.2 | 8 | 2.1* | . | 4
COc1cc(C(=O)Nc2ccc3c(c2)OCCO3)c(-n2cnnn2)cc1OC | 8% | 1 | 0 | 1 | i | 10
COc1cc(OC)c(OC)cc1CN1CCN(c2ccccc2OC)CC1 | 14% | 1.1 | 43* | 1.1 | i | 0
O=C1c2ccccc2NC(c2ccncc2)N1c1ccccn1 (configuration not stated) | 0% | 1.1 | 0 | 2.1* | . | 0
COc1ccc(-c2cc3ccc(OCc4nn[nH]n4)cc3oc2=O)cc1OC | 7% | 1.2 | 0 | 1.8 | i | 9
Cc1cc(C)c2c(n1)nn1c(N3CCN(c4ccccc4C)CC3)cc(C)nc21 | 7% | 1 | 12 | 2.8* | . | 7
Cc1ccc(N2CCN(c3cc(C)nc4nc(C)nn34)CC2)c(C)c1 | 6% | 1 | 6 | 1.1 | i | 11
CCN(CC)C(=O)C1CCN(Cc2ccc(Br)cc2)CC1 | 8% | 1.1 | 0 | 2.7* | i | 6
CCN1CCN(C(=O)c2ccc3c(c2)N(Cc2ccc(F)cc2)C(=O)c2ccccc2S3=O)CC1 (configuration not stated) | 3% | 1 | 10 | 1.1 | i | 0
N#Cc1cc(N)c(Nc2ccccc2)cc1C#N | 14% | 1.1 | 0 | 3.5* | i | 10
COc1ccccc1OCC(=O)Nc1cccc(-c2nc3ccccc3o2)c1 | 12% | 0.99 | 6 | 1 | i | 3
CCn1c(=N)c(C(=O)NCc2cccnc2)cc2c(=O)n3cccc(C)c3nc21 | 13% | 0.99 | 10 | 3.7* | . | 15
CC(CCc1ccccc1)NC(=O)CSc1nc(N)cc(N)n1 (configuration not stated) | 2% | 0.99 | 4 | 1 | i | 0
COC(=O)C1=C(C)NC(C)=C(C(=O)OC)C1c1cn(-c2ccccc2)nc1-c1ccco1 | 9% | 1.1 | 11 | 1.5 | i | 0
